Laboratory results as given in article PMC4336329 (PLoS ONE, 2015).
The whole screen tested about 310,000 compounds, of which about 14,000 (4.5%) showed an effect of 50% or more. The effect is printed as a negative number. The entries come from a sample that favours strong results as a whole.

These compounds were tested against human ether-à-go-go-related gene (hERG) potassium channel (human, UniProt Q12809) (assay: primary screen, population patch clamp on CHO cells stably expressing hERG; higher = less effect of the substance).
Chain of human ether-à-go-go-related gene (hERG) potassium channel (Q12809 whole entry, looked up): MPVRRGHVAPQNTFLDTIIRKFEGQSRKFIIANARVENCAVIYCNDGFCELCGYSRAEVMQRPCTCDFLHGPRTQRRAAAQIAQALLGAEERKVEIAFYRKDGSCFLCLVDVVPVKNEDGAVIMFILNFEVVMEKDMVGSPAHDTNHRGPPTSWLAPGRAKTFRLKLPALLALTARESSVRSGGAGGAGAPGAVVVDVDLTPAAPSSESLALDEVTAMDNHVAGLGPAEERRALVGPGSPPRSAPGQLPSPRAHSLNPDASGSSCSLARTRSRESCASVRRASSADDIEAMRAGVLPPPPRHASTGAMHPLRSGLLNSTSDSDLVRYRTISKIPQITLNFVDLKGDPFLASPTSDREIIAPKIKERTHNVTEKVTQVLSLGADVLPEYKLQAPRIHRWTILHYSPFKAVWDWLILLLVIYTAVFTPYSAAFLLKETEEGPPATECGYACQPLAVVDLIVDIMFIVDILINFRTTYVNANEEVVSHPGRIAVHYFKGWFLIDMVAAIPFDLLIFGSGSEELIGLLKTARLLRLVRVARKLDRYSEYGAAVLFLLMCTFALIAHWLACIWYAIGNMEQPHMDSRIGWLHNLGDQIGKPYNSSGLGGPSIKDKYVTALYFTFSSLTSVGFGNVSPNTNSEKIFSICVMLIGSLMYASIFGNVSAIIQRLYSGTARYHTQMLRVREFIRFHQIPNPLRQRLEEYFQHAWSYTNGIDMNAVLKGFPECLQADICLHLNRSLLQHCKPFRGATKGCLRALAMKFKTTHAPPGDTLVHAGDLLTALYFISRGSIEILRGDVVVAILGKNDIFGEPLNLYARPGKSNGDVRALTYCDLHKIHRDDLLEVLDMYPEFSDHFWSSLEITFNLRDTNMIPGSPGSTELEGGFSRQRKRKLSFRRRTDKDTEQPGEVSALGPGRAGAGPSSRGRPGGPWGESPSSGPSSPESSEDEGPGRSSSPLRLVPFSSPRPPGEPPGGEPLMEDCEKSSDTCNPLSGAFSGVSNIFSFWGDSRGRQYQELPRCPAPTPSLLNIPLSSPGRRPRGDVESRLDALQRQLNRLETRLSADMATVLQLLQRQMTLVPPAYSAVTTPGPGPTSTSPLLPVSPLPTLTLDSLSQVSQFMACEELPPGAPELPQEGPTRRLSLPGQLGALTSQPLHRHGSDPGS
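Further: peak tail current of the secondary pulse compared with the same well before compound.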

Row | SMILES | hERG current change (%, negative = inhibition) at 10uM [%]
1 | O=C(COc1ccccc1)NCCc1nc2ccccc2[nH]1 | -6.21
2 | COc1cc(CN2CCC(CCC(=O)NC3CC3)CC2)cc(Cl)c1OC | -55.4
3 | CC(C)CCN1CCN(CC#Cc2ccccc2)CC1CCO (stereo not drawn) | -49.9
4 | CCn1cc(/C=C(\NC(=O)c2ccccc2Cl)C(=O)N2CCOCC2)c2ccccc21 | -2.35
5 | CCCc1cc(NCCCn2ccnc2)n2nc(C)c(-c3ccccc3)c2n1 | -74.9
6 | CCc1ccc(OCC(=O)N(C)C)c(Br)c1 | -7.33
7 | COc1ccc(N2CCN(C(=O)Cn3ncc4c([nH]c5ccccc54)c3=O)CC2)cc1 | 9.02
8 | Cc1ccc(C)c(OCc2cc(C(=O)N3C[C@@H](C)O[C@@H](C)C3)no2)c1 | 4.95
9 | Cn1c(=O)c2c(nc(Sc3ccccc3N)n2C)n(C)c1=O | 11.4
10 | CS(=O)(=O)c1ccc(NCCc2ccccn2)c([N+](=O)[O-])c1 | -22.7
11 | COc1ccc(CCC(C)Nc2ccc(F)cc2)cc1 (stereo not drawn) | -3.78
12 | CCC(CC)c1nnc(NC(=O)c2cc(C(=O)OC)cc([N+](=O)[O-])c2)s1 | 7.7
13 | Cc1ccc(SCc2cc(=O)c3c(=O)n(-c4ccccc4)[nH]c3[nH]2)cc1 | 7.34
14 | CC[C@@H]1C(=O)OC[C@@H]1CC1=CN=C[NH+]1C.O=[N+]([O-])[O-] | 15.7
15 | CCNC(=O)/C(C#N)=C/c1c(N2CCCCCC2)nc2ccccn2c1=O | -9.13
16 | CN(C(=O)CS(=O)(=O)c1cn(CC(=O)N2CCOCC2)c2ccccc12)c1ccccc1 | 0.304
17 | O=[N+]([O-])c1cccc(Cl)c1NCCNc1ncc(C(F)(F)F)cc1Cl | 15.6
18 | COc1ccc2[nH]c3c(c2c1)CCN1C(=O)N([C@@H](C)C(=O)NCC2CCCO2)C(=O)[C@]31C (stereo partly drawn) | -6.78
19 | Cc1cc(C(=O)N2CCCC(C(=O)c3cccc4ccccc34)C2)nc(C)n1 (stereo not drawn) | -2.09
20 | CCOC(=O)c1nn(-c2ccc(C)cc2)c(=O)cc1OCC(=O)Nc1cc(C)ccc1OC | -2.12
21 | CSc1nnc([C@@H](N)Cc2c[nH]c3ccccc23)o1.Cl | 30.1
22 | O=C(O)c1ccccc1C(=O)c1ccc(Sc2ccc(Cl)cc2)c([N+](=O)[O-])c1 | 6.94
23 | COc1ccccc1NC(=O)c1ccc(NS(=O)(=O)c2ccc(F)c(F)c2F)cc1 | -6.5
24 | CCOC(=O)N/N=C/C=C/c1ccccc1 | 1.98
